Test results reported in ChEMBL document CHEMBL1961873, “Compounds: GSK PKIS; Assays: Nanosyn kinase panel” (2012).

Key:
[1] = target: Mitogen-activated protein kinase kinase kinase kinase 4 (Homo sapiens) (UniProt O95819); details: at 1 µM;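 note: reported figure is an averaged inhibition value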
[2] = target: Dual specificity mitogen-activated protein kinase kinase 1 (Homo sapiens) (UniProt Q02750); details: at 0.1 µM
[3] = target: Dual specificity mitogen-activated protein kinase kinase 1 (Homo sapiens) (UniProt Q02750); details: at 1 µM
[4] = target: Misshapen-like kinase 1 (Homo sapiens) (UniProt Q8N4C8); details: at 0.1 µM
Sequence of Misshapen-like kinase 1 (Homo sapiens) (Q8N4C8 whole entry, looked up): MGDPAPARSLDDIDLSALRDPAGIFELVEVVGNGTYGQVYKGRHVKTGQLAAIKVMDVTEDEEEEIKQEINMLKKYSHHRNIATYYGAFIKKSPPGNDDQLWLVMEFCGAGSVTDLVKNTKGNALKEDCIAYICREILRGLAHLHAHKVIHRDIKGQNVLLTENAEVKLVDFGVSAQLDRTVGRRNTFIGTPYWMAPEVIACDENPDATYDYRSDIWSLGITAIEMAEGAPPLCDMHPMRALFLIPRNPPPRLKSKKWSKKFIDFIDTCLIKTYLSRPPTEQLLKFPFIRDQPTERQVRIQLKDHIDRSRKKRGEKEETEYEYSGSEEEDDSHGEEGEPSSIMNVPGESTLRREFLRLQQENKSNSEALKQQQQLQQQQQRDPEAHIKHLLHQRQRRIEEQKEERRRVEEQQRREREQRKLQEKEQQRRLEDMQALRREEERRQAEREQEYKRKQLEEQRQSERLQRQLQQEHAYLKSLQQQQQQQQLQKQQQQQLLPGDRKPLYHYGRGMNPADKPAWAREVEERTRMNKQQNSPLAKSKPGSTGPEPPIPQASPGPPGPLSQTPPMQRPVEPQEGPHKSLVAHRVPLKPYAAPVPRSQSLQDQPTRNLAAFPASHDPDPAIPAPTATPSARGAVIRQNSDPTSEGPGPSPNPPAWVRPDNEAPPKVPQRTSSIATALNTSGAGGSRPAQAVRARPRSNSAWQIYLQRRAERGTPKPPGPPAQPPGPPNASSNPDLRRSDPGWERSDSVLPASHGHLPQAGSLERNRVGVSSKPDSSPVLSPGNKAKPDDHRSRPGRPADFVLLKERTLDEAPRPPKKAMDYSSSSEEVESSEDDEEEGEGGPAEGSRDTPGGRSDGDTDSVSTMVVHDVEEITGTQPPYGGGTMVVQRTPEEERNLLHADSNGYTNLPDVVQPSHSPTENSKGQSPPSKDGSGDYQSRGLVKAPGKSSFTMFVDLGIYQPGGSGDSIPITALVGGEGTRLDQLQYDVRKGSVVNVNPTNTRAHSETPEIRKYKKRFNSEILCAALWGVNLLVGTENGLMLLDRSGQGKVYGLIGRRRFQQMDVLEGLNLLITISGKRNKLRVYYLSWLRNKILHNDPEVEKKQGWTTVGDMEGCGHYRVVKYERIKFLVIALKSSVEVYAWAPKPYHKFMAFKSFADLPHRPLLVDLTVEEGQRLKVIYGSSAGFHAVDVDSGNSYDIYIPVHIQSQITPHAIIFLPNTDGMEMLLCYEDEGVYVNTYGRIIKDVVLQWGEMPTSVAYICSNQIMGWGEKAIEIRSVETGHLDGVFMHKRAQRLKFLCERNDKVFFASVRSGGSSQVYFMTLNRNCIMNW

[5] = target: Misshapen-like kinase 1 (Homo sapiens) (UniProt Q8N4C8); details: at 1 µM
[6] = target: T1, Serine/threonine-protein kinase 4 (Homo sapiens) (UniProt Q13043); details: at 0.1 µM
T1 sequence (whole entry): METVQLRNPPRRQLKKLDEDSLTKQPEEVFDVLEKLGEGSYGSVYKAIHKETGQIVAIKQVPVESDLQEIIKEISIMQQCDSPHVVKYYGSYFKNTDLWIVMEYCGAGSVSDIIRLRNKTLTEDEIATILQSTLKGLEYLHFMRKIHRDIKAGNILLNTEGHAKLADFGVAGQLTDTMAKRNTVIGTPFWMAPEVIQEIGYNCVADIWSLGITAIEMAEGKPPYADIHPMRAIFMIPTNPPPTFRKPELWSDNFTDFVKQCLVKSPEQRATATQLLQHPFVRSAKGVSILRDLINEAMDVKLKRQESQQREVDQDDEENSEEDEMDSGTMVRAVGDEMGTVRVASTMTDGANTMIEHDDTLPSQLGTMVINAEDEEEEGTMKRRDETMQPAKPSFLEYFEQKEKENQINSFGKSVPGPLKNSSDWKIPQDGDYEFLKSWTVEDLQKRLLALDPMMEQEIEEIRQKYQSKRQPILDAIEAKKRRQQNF

[7] = target: T1, Serine/threonine-protein kinase 4 (Homo sapiens); details: at 1 µM
[8] = target: T2, Serine/threonine-protein kinase 3 (Homo sapiens) (UniProt Q13188); details: at 0.1 µM
T2 sequence (whole entry): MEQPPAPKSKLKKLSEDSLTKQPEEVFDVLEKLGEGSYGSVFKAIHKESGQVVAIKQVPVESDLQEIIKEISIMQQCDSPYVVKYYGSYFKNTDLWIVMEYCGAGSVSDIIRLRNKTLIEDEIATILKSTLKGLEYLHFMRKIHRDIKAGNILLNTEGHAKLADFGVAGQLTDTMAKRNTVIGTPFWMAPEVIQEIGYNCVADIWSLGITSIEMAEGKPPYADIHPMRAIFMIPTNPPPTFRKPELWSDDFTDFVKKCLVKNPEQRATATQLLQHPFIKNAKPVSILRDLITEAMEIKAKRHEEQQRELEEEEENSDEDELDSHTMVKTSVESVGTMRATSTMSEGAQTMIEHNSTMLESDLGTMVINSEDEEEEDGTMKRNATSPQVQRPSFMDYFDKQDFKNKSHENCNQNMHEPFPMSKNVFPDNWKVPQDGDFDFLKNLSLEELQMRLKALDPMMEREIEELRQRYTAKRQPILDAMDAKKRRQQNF

[9] = target: T2, Serine/threonine-protein kinase 3 (Homo sapiens); details: at 1 µM
[10] = target: Serine/threonine-protein kinase 26 (Homo sapiens) (UniProt Q9P289); details: at 0.1 µM
[11] = target: Serine/threonine-protein kinase 26 (Homo sapiens) (UniProt Q9P289); details: at 1 µM
[12] = target: Serine/threonine-protein kinase PAK 1 (Homo sapiens) (UniProt Q13153); details: at 0.1 µM
Sequence of Serine/threonine-protein kinase PAK 1 (Homo sapiens) (Q13153 whole entry): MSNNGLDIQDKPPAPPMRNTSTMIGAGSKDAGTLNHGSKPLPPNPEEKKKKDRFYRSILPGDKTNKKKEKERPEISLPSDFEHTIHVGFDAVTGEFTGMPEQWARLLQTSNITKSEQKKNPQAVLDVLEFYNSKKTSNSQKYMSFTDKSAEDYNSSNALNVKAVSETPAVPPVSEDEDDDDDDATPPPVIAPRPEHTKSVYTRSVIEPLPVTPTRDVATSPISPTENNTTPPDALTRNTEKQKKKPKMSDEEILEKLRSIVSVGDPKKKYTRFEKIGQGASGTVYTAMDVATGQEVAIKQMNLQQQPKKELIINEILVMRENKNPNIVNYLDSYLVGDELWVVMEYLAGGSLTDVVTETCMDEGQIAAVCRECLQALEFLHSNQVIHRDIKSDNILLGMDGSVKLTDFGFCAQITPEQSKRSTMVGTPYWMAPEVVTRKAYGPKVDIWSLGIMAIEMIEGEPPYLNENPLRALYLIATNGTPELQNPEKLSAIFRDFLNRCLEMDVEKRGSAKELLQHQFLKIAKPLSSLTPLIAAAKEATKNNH

[13] = target: Serine/threonine-protein kinase PAK 1 (Homo sapiens) (UniProt Q13153); details: at 1 µM
[14] = target: Serine/threonine-protein kinase PAK 2 (Homo sapiens) (UniProt Q13177); details: at 0.1 µM
Sequence of Serine/threonine-protein kinase PAK 2 (Homo sapiens) (Q13177 whole entry): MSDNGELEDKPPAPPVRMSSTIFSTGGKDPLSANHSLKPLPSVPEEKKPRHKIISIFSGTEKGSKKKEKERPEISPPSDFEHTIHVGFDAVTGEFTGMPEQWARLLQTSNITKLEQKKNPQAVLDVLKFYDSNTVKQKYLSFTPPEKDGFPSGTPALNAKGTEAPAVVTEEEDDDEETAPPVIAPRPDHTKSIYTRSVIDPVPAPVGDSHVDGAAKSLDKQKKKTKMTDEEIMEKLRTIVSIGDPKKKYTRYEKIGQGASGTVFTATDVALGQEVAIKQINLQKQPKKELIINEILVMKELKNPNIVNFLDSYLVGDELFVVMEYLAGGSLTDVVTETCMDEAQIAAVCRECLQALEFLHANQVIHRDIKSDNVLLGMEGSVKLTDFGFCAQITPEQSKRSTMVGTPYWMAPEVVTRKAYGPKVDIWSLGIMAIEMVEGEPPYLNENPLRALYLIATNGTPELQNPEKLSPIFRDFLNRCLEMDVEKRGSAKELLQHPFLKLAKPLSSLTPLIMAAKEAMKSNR

[15] = target: Serine/threonine-protein kinase PAK 2 (Homo sapiens) (UniProt Q13177); details: at 1 µM
[16] = target: Serine/threonine-protein kinase PAK 3 (Homo sapiens) (UniProt O75914); details: at 0.1 µM
Sequence of Serine/threonine-protein kinase PAK 3 (Homo sapiens) (O75914 whole entry, looked up): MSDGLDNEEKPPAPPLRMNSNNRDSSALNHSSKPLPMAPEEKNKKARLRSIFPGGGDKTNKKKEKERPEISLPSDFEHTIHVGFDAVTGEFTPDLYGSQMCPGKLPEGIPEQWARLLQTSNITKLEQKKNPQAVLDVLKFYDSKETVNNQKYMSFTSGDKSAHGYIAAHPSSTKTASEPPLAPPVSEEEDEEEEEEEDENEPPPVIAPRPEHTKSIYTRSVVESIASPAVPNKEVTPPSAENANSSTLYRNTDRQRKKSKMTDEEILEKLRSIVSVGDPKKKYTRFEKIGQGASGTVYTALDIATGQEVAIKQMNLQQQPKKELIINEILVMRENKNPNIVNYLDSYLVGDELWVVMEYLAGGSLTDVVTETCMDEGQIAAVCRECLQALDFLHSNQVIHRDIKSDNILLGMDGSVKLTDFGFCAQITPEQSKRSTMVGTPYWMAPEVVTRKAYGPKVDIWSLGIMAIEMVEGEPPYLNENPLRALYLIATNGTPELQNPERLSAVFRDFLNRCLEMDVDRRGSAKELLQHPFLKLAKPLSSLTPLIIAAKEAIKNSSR

[17] = target: Serine/threonine-protein kinase PAK 3 (Homo sapiens) (UniProt O75914); details: at 1 µM
[18] = target: Serine/threonine-protein kinase PAK 5 (Homo sapiens) (UniProt Q9P286); details: at 0.1 µM
Sequence of Serine/threonine-protein kinase PAK 5 (Homo sapiens) (Q9P286 whole entry, looked up): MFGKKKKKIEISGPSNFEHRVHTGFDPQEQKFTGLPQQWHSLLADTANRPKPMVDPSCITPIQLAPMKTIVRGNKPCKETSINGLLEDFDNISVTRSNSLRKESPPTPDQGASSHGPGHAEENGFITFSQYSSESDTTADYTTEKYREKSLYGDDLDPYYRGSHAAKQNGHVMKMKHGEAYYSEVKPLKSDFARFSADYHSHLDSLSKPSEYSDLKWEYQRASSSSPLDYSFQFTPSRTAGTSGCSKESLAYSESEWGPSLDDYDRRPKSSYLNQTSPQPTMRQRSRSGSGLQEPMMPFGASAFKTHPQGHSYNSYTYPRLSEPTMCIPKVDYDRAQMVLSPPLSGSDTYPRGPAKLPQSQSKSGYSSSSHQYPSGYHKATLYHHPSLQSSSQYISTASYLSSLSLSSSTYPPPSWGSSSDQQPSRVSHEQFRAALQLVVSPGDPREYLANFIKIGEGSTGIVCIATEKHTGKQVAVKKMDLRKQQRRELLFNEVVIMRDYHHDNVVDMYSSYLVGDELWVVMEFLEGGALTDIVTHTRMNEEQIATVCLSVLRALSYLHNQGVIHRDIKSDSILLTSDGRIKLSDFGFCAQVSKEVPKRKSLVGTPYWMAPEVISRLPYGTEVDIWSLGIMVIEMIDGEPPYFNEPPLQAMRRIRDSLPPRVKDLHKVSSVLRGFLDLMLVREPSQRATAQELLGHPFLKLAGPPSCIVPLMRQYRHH

[19] = target: Serine/threonine-protein kinase PAK 5 (Homo sapiens) (UniProt Q9P286); details: at 1 µM
[20] = target: Serine/threonine-protein kinase PAK 6 (Homo sapiens) (UniProt Q9NQU5); details: at 0.1 µM;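 note: mean PAK6 inhibition reported from the GSK PKIS screen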

Sequence of Mitogen-activated protein kinase kinase kinase kinase 4 (Homo sapiens) (O95819 2-1239 limits assumed): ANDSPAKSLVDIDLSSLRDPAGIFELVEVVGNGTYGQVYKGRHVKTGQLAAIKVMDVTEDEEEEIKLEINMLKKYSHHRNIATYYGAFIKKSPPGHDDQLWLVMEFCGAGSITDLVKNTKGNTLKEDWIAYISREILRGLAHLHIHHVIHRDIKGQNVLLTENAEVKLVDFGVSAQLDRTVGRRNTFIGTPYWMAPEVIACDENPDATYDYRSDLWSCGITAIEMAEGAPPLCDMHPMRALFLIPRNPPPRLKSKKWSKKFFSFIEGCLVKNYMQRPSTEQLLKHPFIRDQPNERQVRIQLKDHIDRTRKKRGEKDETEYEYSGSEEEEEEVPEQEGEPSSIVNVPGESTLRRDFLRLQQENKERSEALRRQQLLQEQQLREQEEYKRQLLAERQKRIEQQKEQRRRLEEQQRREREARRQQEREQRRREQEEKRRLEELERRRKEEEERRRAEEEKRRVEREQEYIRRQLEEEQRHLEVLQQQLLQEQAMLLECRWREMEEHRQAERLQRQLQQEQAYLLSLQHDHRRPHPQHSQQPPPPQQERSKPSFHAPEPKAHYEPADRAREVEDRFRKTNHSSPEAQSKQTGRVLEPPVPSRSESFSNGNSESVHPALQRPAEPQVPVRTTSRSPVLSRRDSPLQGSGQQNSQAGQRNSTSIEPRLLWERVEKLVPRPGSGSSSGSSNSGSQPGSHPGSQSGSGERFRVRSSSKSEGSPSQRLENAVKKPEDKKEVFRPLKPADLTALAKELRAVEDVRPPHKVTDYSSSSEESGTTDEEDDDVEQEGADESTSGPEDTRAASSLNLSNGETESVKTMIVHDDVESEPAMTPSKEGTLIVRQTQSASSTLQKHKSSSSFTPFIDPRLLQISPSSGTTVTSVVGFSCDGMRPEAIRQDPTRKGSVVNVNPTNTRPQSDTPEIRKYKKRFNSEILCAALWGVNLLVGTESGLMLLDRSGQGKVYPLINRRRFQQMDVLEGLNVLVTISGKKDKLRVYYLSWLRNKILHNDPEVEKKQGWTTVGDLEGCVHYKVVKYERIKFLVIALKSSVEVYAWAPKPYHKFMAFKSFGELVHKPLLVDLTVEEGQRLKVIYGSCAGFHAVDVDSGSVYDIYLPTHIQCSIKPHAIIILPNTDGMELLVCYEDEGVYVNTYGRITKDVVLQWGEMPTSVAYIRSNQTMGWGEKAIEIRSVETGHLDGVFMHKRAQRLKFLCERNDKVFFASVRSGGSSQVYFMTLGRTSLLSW

| Structure (SMILES) | inhibition [1] [%] | inhibition [2] [%] | inhibition [3] [%] | inhibition [4] [%] | inhibition [5] [%] | inhibition [6] [%] | inhibition [7] [%] | inhibition [8] [%] | inhibition [9] [%] | inhibition [10] [%] | inhibition [11] [%] | inhibition [12] [%] | inhibition [13] [%] | inhibition [14] [%] | inhibition [15] [%] | inhibition [16] [%] | inhibition [17] [%] | inhibition [18] [%] | inhibition [19] [%] | inhibition [20] [%] |
| --- | --- | --- | --- | --- | --- | --- | --- | --- | --- | --- | --- | --- | --- | --- | --- | --- | --- | --- | --- | --- |
| COc1cc2ncn(-c3cc(OCc4cccs4)c(C(N)=O)s3)c2cc1OC | 67.2 | 3.5 | 2.83 | 18 | 63.5 | 20.6 | 65.5 | 19.5 | 62.6 | 2.25 | 0.69 | 5.82 | 5.75 | 0.62 | 0.03 | 2 | 4.56 | 8.19 | 8.5 | 6.2 |
| NS(=O)(=O)c1ccc(Nc2cc(-c3ccc(O)c(F)c3)n[nH]2)cc1 | 76.2 | -2.69 | -3.65 | 11.6 | 65.7 | -1.34 | 12.6 | -1.84 | 9.64 | 0.95 | 3.14 | -5.59 | -0.83 | -1.12 | -1.29 | -4.62 | -3.25 | -6.87 | -2.39 | 1.44 |
| c1ccc(Oc2ccc(Nc3ncc(-c4ccccc4)o3)cc2)cc1 | 6.86 | 0.88 | 1.76 | 3.49 | 7.84 | 1.03 | 1.83 | 0.33 | 0.37 | -1.17 | 0.79 | -1.14 | 6.59 | 0.5 | -0.36 | 0.64 | 0.63 | -0.61 | 2.2 | -2.49 |
| CN(C)c1ccc2c(c1)/C(=C/Nc1ccc(S(N)(=O)=O)cc1)C(=O)N2 | 70 | 2.52 | 6.25 | 18.1 | 63.6 | 44.2 | 71.7 | 32.3 | 68 | 0.49 | 20.2 | 4.25 | 2.53 | -0.61 | 0.6 | 1.32 | 2.05 | -3.51 | -4.48 | 11.8 |
| NCc1ccc(-n2c(-c3nonc3N)nc3cnccc32)cc1 | 20.3 | 8.09 | 8.5 | 11.2 | 16.3 | 9.89 | 19.6 | 10.2 | 13.1 | 0.95 | -0.73 | 12 | 11.4 | 3.24 | 4.52 | 5.94 | 6.83 | – | -2.63 | -1.38 |
| COc1ccc2ncn(-c3cc(O[C@H](C)c4ccccc4Cl)c(C(N)=O)s3)c2c1 | 5.82 | 2.51 | 2.76 | 5.84 | 5.42 | 3.89 | 13 | 6.32 | 13.2 | -2.67 | -5.03 | 3.16 | 7.26 | 1.84 | 1.19 | 5.49 | 6.75 | 1.71 | 3.63 | -3.39 |
| Cc1nnc(-c2ccc(C)c(-c3ccc(C(=O)NCc4ccc(Cl)cc4)cc3)c2)o1 | 5.28 | 6.35 | 4.13 | 5.42 | 5.04 | 3.28 | 4.86 | 4.12 | 5.51 | -1.19 | 0.59 | 7.92 | 6.11 | 1.55 | 1.24 | 4.16 | 4.01 | – | -2.54 | -4.24 |
